Bioassay records (PubChem)
This is one part of a sample in which hits are shown more often than they occur.
KDM5B inhibitor: blocks human KDM5B histone demethylase activity | Q9UGL1 | hit rate 2.6% among 220,000 | Potency, µM (series often up to 57.7 µM), most hits filed as inhibitors | KDM5B demethylase, FDH-coupled NADH fluorescence (FDH is formaldehyde dehydrogenase); active = well fitted inhibition curve with a large enough effect; note: 0% is about no effect; nearly all actives have a fitted effect of over 70% in size
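Measured: NADH fluorescence change, 30 min, RT. System: KDM5BΔAP 200 nM final, H3K4me3 peptide, α-KG, Fe(II), ascorbate, NAD⁺ plus FDH, pH 7.5 HEPES. Compounds: titrated, 10 min pre-incubation with enzyme.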
* hit, by the source's call; i = inactive. Potency is the fitted concentration of half-maximal effect.

SMILES	KDM5B inhibitor
CN(Cc1ccccc1)C(=O)C[C@@H]1c2nc(NC(=O)CC(C)(C)C)sc2C[C@@H]2[C@](C)(CO)[C@H](O)CC[C@]21C	i
CCS(=O)(=O)c1ccc2oc([C@H]3CCN(C(C)C)C3)nc2c1	39.8µM*
O=C(NCCN1CCCCC1)c1ccc(-c2ccc(N3CCSCC3)nc2)cc1	28.2µM*
COc1ccccc1CCC(=O)N1C[C@@H](CO)[C@H](NC(C)=O)C1	i
CCN(Cc1ccc(C)cc1)Cc1cc(=O)oc2ccc(OC)cc12	i
Cn1nc(C(=O)N2CCCC2c2ccc3c(c2)OCCCO3)c2ccccc2c1=O (centres undefined)	i
O=C(NCCc1ccccc1)c1ccc(N2CC3CC(C2)[C@H]2CCCC(=O)N2C3)nc1 (some centres undefined)	i
Cc1c(C)n2c3c(=O)[nH]c(=O)n(C)c3nc2n1CCNc1ccc(Cl)cc1	i
O=c1ccc2ccc(OCc3nc(-c4cccc(Cl)c4)no3)cc2o1	i
COc1ccc(CNc2cc3c(cn2)CN(Cc2ccccc2)CCN3)cc1OC	i
COc1ccc2[nH]c3c(c2c1)CCNC31CCN(C2CCCC2)CC1	22.4µM*
CS(=O)(=O)c1ccc(CN2C[C@H](O)C[C@H]2c2nc(-c3ccc4c(c3)OCO4)no2)cc1	i
O=[S+]([O-])(c1ccncc1)c1nnn2c1nc(NCc1ccc(F)cc1)c1ccccc12	i
COc1ccc(C)cc1C(C)NC(=O)Cc1c[nH]c2ccccc12 (centres undefined)	i
COc1ccc(-c2ccc3c(c2)C(=O)N2CCN(C(=O)CC(C)(C)C)C[C@@H]2C(=O)N3)cc1	28.2µM*
CC(=O)Nc1ccc(C)cc1-c1nnc(SCC(=O)Nc2cc(Cl)ccc2Cl)[nH]c1=O	i
CC1=C(C(=O)OC(C)C)C(c2ccc(C(F)(F)F)cc2)NC(=O)N1 (centres undefined)	i
CCOc1c(Cl)cc(C(=O)NC(C)Cn2cccn2)cc1OC (centres undefined)	i
Cc1cc(C(=O)NC(C2CC2)C2CC2)c2c(Br)cccc2n1	i
O=C(CN1CCCCC1)Nc1c(-c2ccccc2)c2cc(Br)ccc2[nH]c1=O	i
Clc1ccc(-c2nnc3n2CCN(CC2CC2)C3)cc1	i
COc1ccc2nc3n(c2c1)[C@@H](CNCc1ccc(C#N)cc1)COC3	28.2µM*
Cc1ccccc1CN1CCC2(CC1)Cc1ccccc1CNC2=O	i
CC(=O)N1CC(CO)C2(CCN(Cc3c[nH]c4ccccc34)CC2)C1 (centres undefined)	i
Fc1cccc(CSc2ccc(-c3cccs3)nn2)c1	i
SMILES	KDM5B inhibitor
Cc1ccc(-c2nonc2NC(=O)c2ccco2)cc1C	i
N#Cc1cccc(CNCc2cc(Br)cs2)c1	i
FC(F)(F)c1ccc(C(=NCc2ccccc2)c2ccc(C(F)(F)F)cc2)cc1	i
CCc1nc(C)c(C(=O)Nc2nn(C)c3cccc(N4CCOC4=O)c23)o1	i
O=C(NC1CC1)c1ccc2cc[nH]c2n1	i
OCC1CN(Cc2cccnc2)CCC12CCN(Cc1cccc(O)c1)CC2 (centres undefined)	i
COc1ccc(C(=O)NC2CCN(c3cc(C(F)(F)F)ncn3)CC2)cc1	i
CCCCCCC(C)NCc1cccc2ccccc12 (centres undefined)	i
COc1ccc(NC(=O)Cc2nc(-c3ccccc3)oc2C)cc1OC	i
CC(C)Cc1nnc(NC(=O)Nc2ccc(Cl)cc2)s1	i
CCNCc1ccc(O)c(OCC)c1	i
O=C1CCc2cc(C(=O)NCc3ccc4c(c3)OCO4)ccc2N1	i
COc1ccc(C)cc1CCNC(=O)CCc1c(C)nn(C)c1C	i
COc1ccc(-c2ccc3c(n2)c(=O)ncn3CC2CC2)cc1OC	i
Cc1ccc(F)c(OC2(C(=O)O)CCN(c3cnc4ccccc4n3)CC2)c1	20µM*
O=C(CC12CC3CC(CC(C3)C1)C2)Nc1ccc(F)c(Cl)c1	i
C#CCN(C)Cc1nc(C2(O)CCN(CCC(C)C)CC2)cs1	i
CN(C)[S+](=O)([O-])c1ccc2c(c1)OCCN(Cc1cccnc1)C2	i
Cc1cc(Br)ccc1NC(=O)CNC(=O)c1cc2ccccc2oc1=O	i
O=C(c1cccnc1N1CC2CC(C1)[C@H]1CCCC(=O)N1C2)N1CC=C(c2ccccc2)CC1 (some centres undefined)	31.6µM*
COCCNC(=O)N[C@@H]1CN(c2ncccn2)C[C@H]1CN(C)C	22.4µM*
Cc1cccc(Cn2nc(C)c(NC(=O)NC3CCCCC3)c2C)c1	i
CC1(C(=O)NCC2CCCO2)CCc2cnc(NCc3ccccc3)nc21 (centres undefined)	39.8µM*
COc1ccc(-c2ccc3ncc(Nc4ccccc4Cl)n3n2)cn1	i
O=C(NCCCn1ccnc1)c1cccc(Br)c1	i
SMILES	KDM5B inhibitor
C#CC(C)(CC)NC(=O)/C(=C/c1ccccc1)NC(=O)c1ccccc1 (centres undefined)	i
COc1cc(OC)c(NC(=O)CCOc2cc(C)ccc2C)cc1Cl	i
CCn1c(C)cc(C(=O)CSc2n[nH]c(C3CC3)n2)c1C	i
CNC(=O)c1cccc(-c2cnc(Nc3ccccc3)c3c2CCO3)c1	31.6µM*
O=C(O)COc1cccc2[nH]ccc12	i
CCC(=O)Nc1cc(NC(=O)CC)cc(-c2nc3ccccc3o2)c1	i
CC(=O)Nc1ccc(CN2CCCC3(CC(c4cccnc4)=NO3)C2)cc1 (centres undefined)	i
Cc1nc2ccc(S(=O)(=O)N(CC(=O)N3CCOCC3)Cc3ccccc3)cc2s1	i
COc1ccc(-c2ccc3nnc(CNC(=O)c4ccc(C)cc4C)n3n2)cc1	28.2µM*
CC1Cc2nc(SCC(=O)N3CCCCC3)n(-c3ccccc3)c(=O)c2S1 (centres undefined)	i
O=C(CCC1CCCN(c2ncccn2)C1)N1CCN(c2ccccn2)CC1 (centres undefined)	i
O=C1c2cc(N3CCOCC3)nc(-c3ccccc3F)c2CN1CC1CC1	39.8µM*
CC(C)CNC(=O)N1CCC2(CC1)Nc1ccccc1-n1cccc12	i
O=C(NC1CC1)c1ccc(Cn2ccn3nc4c(c3c2=O)CCCC4)cc1	i
Cc1onc(-c2ccccc2Cl)c1C(=O)N1CCCC2(CNC(=O)O2)C1 (centres undefined)	i
O=C(Cn1c(=O)oc2cc(S(=O)(=O)N3CCOCC3)ccc21)c1ccc(F)cc1	i
O=C(NC1CCCCC1)[C@@H]1C[C@@H](O)CN1C1CCN(C(=O)c2n[nH]c3ccccc23)CC1	i
CCN(C)C(=O)CCc1c(C)nn(-c2ccccc2)c1Oc1ccccc1F	14.1µM*
CC(C)C(=O)Nc1ccc(C(=O)CSc2nnc(C3CC3)n2Cc2ccccc2)cc1	i
O=C1NC(=NC2CCCCC2)C2(CCCN(Cc3cccnc3)C2)N1c1cc(F)cc(F)c1 (centres undefined)	i
O=C(NC1CCCC1)N1CCCCCC1CN1CCOCC1 (centres undefined)	i
C#CCNC(=O)c1nc(-c2ccccc2OC)c2cnccn12	89.1µM*
O=C(CCn1c2c(c3ccccc31)CCCC2)N1CCc2nc3cc[nH]n3c(=O)c2C1	i
COc1ccc2[nH]cc(C(C(=O)O)N3CCN(Cc4ccccc4)CC3)c2c1 (centres undefined)	i
CCCC(=O)Nc1nc2cc(NS(=O)(=O)c3cc(F)ccc3F)ccc2s1	i
CC(=O)c1ccc(OCCCC(=O)OCc2ccc(C#N)cc2F)cc1	i
